Screening data: PubChem BioAssay, Columbia University Molecular Screening Center
F-actin modifier: modifiers of F-actin cytoskeleton organization, primary screen, imaging, HUVEC, phalloidin staining, high-content imaging; HUVEC TNFa F-actin phalloidin imaging; inhibition, % at 2 µM; actives 0.18% (n = 91,000);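 active = inhibition above the batch mean plus 3 SD and confirmed as a hit by visual image inspection, cut at about 30% in these data, passing the limit was not always enough; inconclusive = above the inhibition threshold but rejected on visual inspection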
E-sel TNF inh: E-selectin induction blockers in HUVEC – imaging, immunofluorescence, high content, primary screen; HUVEC TNFa-induced E-selectin immunofluorescence; inhibition, % at 2 µM; actives 0.71% (n = 120,000);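 active = inhibition above the batch mean plus 3 SD, and confirmed as a hit on visual image review, cut at about 43% in these data; inconclusive = passes the inhibition cutoff but fails visual image review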;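 also: 0% = TNF-stimulated DMSO wells and 100% = unstimulated control wells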
TNFa cytotox: cytotoxicity in TNFa-stimulated HUVEC, primary screen, cytotoxicity control for VCAM1 expression modulator project, imaging, Hoechst nuclei count. AID 848, 2007. cell count reduction, % at 2 µM. actives 0.17% (n = 93,000). HUVEC TNFalpha-stimulated, Hoechst cell count;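 active = cell count reduction exceeding the screen mean by over 5 SD, scaled to untreated wells per plate, cut at about 78% in these data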;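 also: cells counted after 24 h of TNF alpha exposure following the 1 h pretreatment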
VCAM1 TNFa inh: inhibitors of TNFa-induced VCAM1 expression, primary screen, imaging, HUVEC, TNFa stimulus, immunofluorescence; actives 0.48% (n = 95,000); inhibition, % at 2 µM; HUVEC TNFa-induced VCAM-1 immunofluorescence, high-content imaging; AID 802, 2007;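 active = inhibition above the batch mean plus 3 SD, with images confirmed as a hit by eye, cut at about 37% in these data; inconclusive = inhibition above that limit but hit not confirmed in images; inactive = inhibition not above that limit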;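 also: 0% = TNF-stimulated DMSO wells and 100% = unstimulated control wells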
* hit, by the source's call; ? = inconclusive; . = no result shown. Compounds with a hit are over-represented: about 1.1% of the library has one in this group of screens.

SMILES	F-actin modifier	E-sel TNF inh	TNFa cytotox	VCAM1 TNFa inh
Cc1cc(C(=O)NC2CCCc3ccccc32)c(C)o1 (stereo not given)	-32	5	11	5
COc1ccc(-n2nc([N+](=O)[O-])c(=NCc3ccco3)n2O)cc1	.	-11	.	.
O=C(c1ccccc1)N1CCc2ccccc21	13	14	0	-7
COc1cccc(NC(=O)CSc2nc3ccccc3cc2Cc2ccccc2)c1	-8	-8	-19	8
O=C(CN1CCN(c2nc(-c3ccc(F)cc3)cs2)CC1)Nc1ccc2c(c1)OCO2	1	.	13	88*
CCOc1ccccc1NC(=O)/C(C#N)=C/c1c(C)nn(-c2ccc(F)cc2)c1Cl	.	-18	.	.
COc1ccccc1N1CCN(S(=O)(=O)c2ccc(Br)s2)CC1	-3	-3	-13	10
O=C(Cc1cccs1)NCc1ccncc1	-12	64*	-2	-1
COCCNC(=O)CN(CC1CCCO1)C(=O)CCC(=O)Nc1ccccn1 (stereo not given)	-24	-2	9	-16
CC(Oc1ccc2ccc(=O)oc2c1)C(=O)c1ccccc1 (stereo not given)	.	-7	.	.
Cc1nn(CC(=O)Nc2ccc(C(=O)N(C)C)cc2)c(=O)c2ccccc12	34*	10	-14	-4
c1ccc(Oc2ccc(-c3ccnc4nc(N5CCN(c6ccccc6)CC5)nn34)cc2)cc1	21	53*	-8	30
Cc1ccc(NC(=O)CC2SC(=Nc3ccc(O)cc3)NC2=O)cc1 (stereo not given)	.	-10	.	.
O=C(COc1ccc(Br)cc1)NCc1ccccn1	.	8	-16	3
Cc1cc(C)cc(OCc2nnc(SCC(=O)N3CCN(c4ccccc4)CC3)o2)c1	?	15	.	100*
Cc1c(C(=O)Nc2ccccc2)oc2c1C(=O)CC(C)(C)C2	-8	20	10	-1
Oc1ccc(Nc2nc3ccccc3nc2Nc2ccc(O)cc2)cc1	?	46	.	94*
COc1ccccc1N1CCN(C(=O)c2ccc(Br)s2)CC1	.	80*	.	.
CCCCCc1nc2ccccc2c(=O)n1NC(=O)c1c(O)c2cccc3c2n(c1=O)CCC3	-17	72*	-21	8
CCN(C(=O)CCS(=O)(=O)c1ccc(Br)cc1)c1ccc2c(c1)OCO2	.	96*	.	.
Cc1ccc(NC(=O)CSc2nnc(Cn3c(=O)sc4ccccc43)n2C)cc1Cl	.	9	.	.
O=C(COC(=O)C1(c2ccccc2F)CCCC1)NC1CCS(=O)(=O)C1 (stereo not given)	2	7	1	95*
Cc1ccc(CC2S/C(=C(/C#N)C(=O)NCc3ccco3)N(c3ccccc3)C2=O)cc1 (stereo not given)	63*	13	-2	-6
Cc1ccc(C)c(NC(=S)N2CCN(CCO)CC2)c1	.	-7	.	.
O=C(c1cc(-c2ccncc2)nc2ccc(Br)cc12)N1CCN(c2ccccn2)CC1	84*	-18	.	100*
SMILES	F-actin modifier	E-sel TNF inh	TNFa cytotox	VCAM1 TNFa inh
COc1ccc2c(c1)CCc1c(C(=O)N3CC4(C)CC3CC(C)(C)C4)noc1-2 (stereo not given)	-21	17	8	91*
Cc1nc2scc(-c3ccccc3)c2c(=O)n1N=C1C=CC(=O)C=C1	.	88*	.	.
O=C(CSc1ccc(-c2cccs2)nn1)c1cccs1	.	8	.	.
O=C(CNc1cc(S(=O)(=O)N2CCOCC2)ccc1N1CCCC1)N1CCc2ccccc21	.	-23	.	.
Clc1ccc(Nc2nc3cccnc3s2)cc1	.	72*	.	.
N#Cc1c2c(c(NCc3ccco3)n3c1nc1ccccc13)CCC2	-5	.	84*	52
COc1ccc2cc(C)c3nnc(SCC(=O)Nc4nc(-c5ccccc5)cs4)n3c2c1	10	-70	-3	15
Cc1ccc(-n2c(C)cc(/C=c3/sc4nc5ccccc5n4c3=O)c2C)cc1	.	4	-6	5
O=C(c1ccc2snnc2c1)N1CCCCC1	-11	-4	-13	-4
O=c1cc(C(F)F)oc2c1ccc1ccccc12	.	93*	.	.
Cc1cc(C)c(C#N)c(SCc2nc3ccccc3[nH]2)n1	34*	-29	-46	17
CN(Cc1ccccc1)C(=O)c1cc(-c2ccc(Br)cc2)on1	.	100*	.	.
COc1ccc(/C=C/C(=O)c2cc(F)ccc2OC(=O)c2ccc(OC)c(OC)c2)cc1OC	.	24	.	.
CC(C(=O)NC(=O)NC1CCCCC1)N1CCN(C(c2ccccc2)c2ccccc2)CC1 (stereo not given)	13	8	7	-13
CCOC(=O)c1ccc(NC(=O)Cn2nnc(-c3ccccc3)n2)cc1	23	.	98*	88*
CCOc1ccccc1NC(=O)N1CCCC(c2nc(-c3ccc(C)o3)no2)C1 (stereo not given)	.	-12	.	.
CCNc1nc(NCC)n2c(SCc3nc4ccccc4c(=O)[nH]3)nnc2n1	2	-30	-12	18
CCOC(=O)c1cc2c(=O)n3ccccc3nc2n(CCCOC)c1=NC(C)=O	4	-12	-9	0
NC(=O)C1CCCN(C(=S)Nc2cccc3ccccc23)C1 (stereo not given)	.	70*	.	.
CCN(CC)c1ccc2c(c1)oc(=O)c1c(Cl)cc(=O)oc12	6	-28	-8	-10
CC(C)Nc1nnc(SC(C)C(=O)Nc2ccc(Cl)cn2)s1 (stereo not given)	.	11	.	.
Cc1ccccc1C(=O)c1cccn1CC(=O)NCc1ccco1	17	62*	-15	-1
CCOC(=O)c1ccc(NS(=O)C23CC4CC(CC(C4)C2)C3)cc1 (stereo not given)	-14	17	40	54*
O=C(CN1CCN(CC(=O)Nc2ccc(OCc3ccccc3)cc2)CC1)Nc1ccc(F)cc1	41	64*	3	-2
Cc1cccc(CN(CC(=O)N/N=C/c2cccs2)S(=O)(=O)c2ccc(Cl)cc2)c1	7	-1	7	-3
SMILES	F-actin modifier	E-sel TNF inh	TNFa cytotox	VCAM1 TNFa inh
COc1cccc(/C=C/C(=O)OCC(=O)Nc2ccc(Cl)c(S(=O)(=O)N(C)C)c2)c1	.	69*	.	.
Cc1oc2cc3c(C(=O)N4CCCCC4)c(C)oc3cc2c1C(=O)N1CCCCC1	-22	-27	80*	89*
Cc1c(Cl)cccc1N1C(=O)CC(N(O)c2ccccc2)C1=O (stereo not given)	-1	100*	-14	-19
CC(C)(C)NC(=S)NC(=O)C12CC3CCC(CC(C3)C1)C2	.	4	.	.
NC(=O)CN(c1ccc(Cl)cc1)S(=O)(=O)c1ccccc1	.	-6	.	.
CCOc1cc(C(=O)OCC(=O)c2c(C)[nH]c3ccccc23)ccc1OCC(=O)N1CCOCC1	50*	-11	78	38
Cc1c(Br)c([N+](=O)[O-])nn1CCCC(=O)Nc1sc2c(c1C#N)CCC2	.	24	.	.
Clc1ccc(-n2ncc3c(NCc4ccc5c(c4)OCO5)ncnc32)cc1	-15	-21	28	80*
CCOC(=O)c1c(O)c(Cl)c(C)[nH]c1=O	.	-3	.	.
NC1=CC(=O)c2cccc3cccc1c23	.	.	4	43*
O=C(O)CCNC(=O)C12CC3CC(CC(C3)C1)C2	.	14	.	.
